Assay results taken from ChEMBL document CHEMBL3988442, “University of Dundee, Small-Polar-MMV Screening Library” (2021).
Screen size: about 69,000 compounds; about 950 (1.4%) showed an effect of 50% or more. The full list was thinned out, with strong results kept by preference.

tested on: Mycobacterium tuberculosis; assay: Cornell M. t heat shock assay; assay type: functional, organism-based; design: dose or concentration left out as unconfirmed; note: in the data most compounds retested in dose-response had high values

SMILES	Percent Effect
CN1Cc2cc(F)ccc2N(CC(C)(C)O)CCC1=O	56.09%
O=C(O)C(F)(F)F.O=C1CO[C@@H]2CN(CC3CCOCC3)C[C@H]2N1CC1CC1	-5.405%
NC(=O)N1CCC2(CC1)CN(Cc1cccnc1)C(=O)CO2.O=C(O)C(F)(F)F	-31.58%
Cc1ccc(NCc2ccc(C#N)cc2)c(CN(C)C)c1	-24.71%
CC1c2ncc(Cn3cccn3)n2CCN1c1ncccn1.O=C(O)C(F)(F)F (centres undefined)	40.47%
O=C(CCN1CCN(c2ccc3nncn3n2)CC1)NC1CCCC1	-7.134%
Cc1ccc(C(C)N(C)CCS(=O)(=O)CCC(N)=O)cc1 (centres undefined)	68.62%
COc1coc(C(=O)Nc2nc(-c3ccccn3)cs2)cc1=O	1.222%
CCN(CC)C(=O)c1nnsc1-c1ccc(Cl)cc1	-12.37%
CN(Cc1ccncc1)C1COC2(CCN(Cc3cccs3)CC2)C1.O=C(O)C(F)(F)F.O=C(O)C(F)(F)F.O=C(O)C(F)(F)F (centres undefined)	10.37%
O=C(NC1CC1)[C@H]1C[C@H]2OCC[C@H]2N(Cc2cccnc2)C1.O=C(O)C(F)(F)F.O=C(O)C(F)(F)F	0.4638%
Cc1cccc(CNC(=O)CC2CCN(Cc3ccccn3)CC2)n1	-18.17%
CN(C)C(=O)[C@H]1C[C@@H]2CCN(Cc3ccoc3)C[C@@H]2O1.O=C(O)C(F)(F)F	36.25%
CC(C)C(=O)N1CC[C@@H]2[C@H](CC1)N(Cc1cccnc1)CCS2(=O)=O.O=C(O)C(F)(F)F.O=C(O)C(F)(F)F	-30.61%
Cc1nc(NC(=O)C2(C)CN(C)CCO2)sc1C.Cl (centres undefined)	-1.317%
Fc1ccc(CN2CCC3(CC2)CC(c2cccnc2)CO3)cc1.O=C(O)C(F)(F)F.O=C(O)C(F)(F)F (centres undefined)	-26.17%
COc1cccc(-c2cc(NCc3nccn3C)n(C)n2)c1	1.129%
Cc1nc(C)n(CC2CCCN(CC(=O)Nc3nncs3)C2)n1 (centres undefined)	11.86%
O=c1c(-c2ccnc(N3CCCC[C@@H]3CO)n2)cnc2sccn12	-1.826%
CC(NC(=O)NCc1ccccc1)(C(=O)O)c1ccco1 (centres undefined)	-8.455%
COc1coc(C(=O)Nc2nc(-c3ccncc3)cs2)cc1=O	-11.7%
N#Cc1ncn(CC(=O)Cc2c(F)cccc2Cl)n1	85.52%
COC(=O)c1cccc(CN(C)C(C)c2ccccn2)c1 (centres undefined)	-7.966%
CSCC[C@@H](CO)Nc1ccc(-c2nc(-c3ccccc3C)no2)cn1	-15.48%
CN(C)C(=O)CC1CC2(CCN(Cc3ccsc3)CC2)c2ccccc21.O=C(O)C(F)(F)F (centres undefined)	-34.9%
Cc1cnc(NC(=O)c2cccc(CN(C)Cc3snnc3C)c2)s1	9.507%
Cn1c2c(ccc1=O)CCN(Cc1ccoc1)CC2.O=C(O)C(F)(F)F	-16.65%

SMILES	Percent Effect
Cc1cc(CN(C)CCN(C)c2ccccc2)no1	0.1875%
Cc1nc(C2CCCN2Cc2nccn2CC(F)(F)F)no1 (centres undefined)	-9.202%
O=C(NCCOc1ccccc1)Nc1cc(C(F)(F)F)c[nH]c1=O	24.31%
Cc1cccc(CN2CCc3nnc(CO)n3CC2)n1.O=C(O)C(F)(F)F	-11.61%
Cn1ccnc1-c1ccc(NC[C@H]2CCc3ccccc3O2)nn1	50.1%
Cc1ccc(N2CCC3(CCN(C(=O)c4ccoc4)CC3)CC2)nn1.O=C(O)C(F)(F)F	-13.67%
CCn1c(NCc2ccccc2)nc2c(C)nn(C)c2c1=O	12.91%
Cl.FC(F)(F)c1ccc(-c2cnc(C3CCCN3)cn2)cc1 (centres undefined)	-8.787%
O=C(CNC(=O)c1ccoc1)NCCOc1ccc2c(c1)CCC2	12.38%
CCN(CC)c1ncc(CNC2CCc3ncnn3C2)s1 (centres undefined)	0.07548%
CC(C)CCNc1nc(C(=O)NC2CC2)cs1	15.23%
CC(C)CN1CCN(C)C2(CCN(Cc3ccsc3)CC2)C1=O.O=C(O)C(F)(F)F.O=C(O)C(F)(F)F	-18.88%
c1cnc(N2CCC(c3n[nH]c4ncccc34)C2)nc1 (centres undefined)	-8.956%
Cc1cc(C(=O)N2CCN(c3nc4c(C(C)C)cccc4s3)CC2)on1	-0.7761%
COc1ccccc1N1CCC(CNCc2cccc(OC)c2OC)C1 (centres undefined)	81.84%
COc1cccc(CN(C)Cc2ccccc2C#N)c1OC	-6.46%
CCn1nc(C)c2nc(C)nc(NCCc3ccccc3)c21	83.2%
Cc1ccc(Cl)cc1N1CCC(CNC(=O)CCn2ccnc2)C1 (centres undefined)	172.3%
COc1ccc(CN2CCc3c(nc(-c4ccccn4)[nH]c3=O)C2)cc1	89.16%
O=C(O)C(F)(F)F.O=C(O)C(F)(F)F.c1cncc(C2COC3(CCN(Cc4nccs4)CC3)C2)c1 (centres undefined)	-9.404%
COc1ccccc1OCCNCCn1cccn1	-4.408%
CCCc1nc(N2CCCCC2)c2c(n1)c(C)nn2CC	-7.298%
CCCNC(=O)c1cn(C(C)(C)C)c2ncccc12	52.59%
COCC(=O)N1C[C@@H](OCc2ccncc2)[C@@H]2OCCC[C@@H]21.O=C(O)C(F)(F)F	-15.14%
Cc1nc(N2CCCC2)ccc1NCc1ccccn1	4.716%
CCCc1ccc(OC23CCCN(CC2)C3)c(OC)c1 (centres undefined)	85.22%
Cc1cc(C(=O)N2CCc3nc(C4CCCCN4)ncc3C2)cs1.Cl (centres undefined)	-19.38%
